Compound activity (PubChem)
In the library only some 21% were active in any assay of this set; here they are far more common.
Pf growth 48h = inhibits P. falciparum growth in the first generation, 48 h; Potency, µM (top dose mostly 28.7 µM), actives largely listed as inhibitors; P. falciparum luciferase growth in erythrocytes, 48 h; actives 5.9% (n = 310,000)
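First compound was added to culture medium, then infected red cells at 0.1% parasitemia and 2% hematocrit (final). After incubation at 37 C under 5% CO2, luciferase detection reagent was dispensed and light output recorded.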
Pf growth 96h = P. falciparum growth inhibition at 96 hour, primary screen for plastid delayed-death inhibitors; Potency, µM (top dose mostly 28.7 µM), most hits filed as inhibitors; P. falciparum luciferase reporter growth, 96 h; AID 504834; actives 6.9% (n = 320,000)
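P. falciparum expressing integrated firefly luciferase grown in erythrocytes (2% hematocrit, 0.05% parasitemia final) with compounds for 96 hours at 37 C, 5% CO2. Growth inhibition read as loss of luminescence after adding luciferase detection reagent.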
Shiga toxin inh = blocks Shiga toxin action in Vero cells. actives 9.2% (n = 290,000). Vero cells, Shiga toxin protein synthesis inhibition reporter. inhibition, % at 38.7 µM; in the data active means inhibition mostly above about 28%, no sharp cut-off; inactive means mostly below about 43%
AMA1-RON2 inh = disrupts binding of P. falciparum AMA1 to RON2. actives 0.2% (n = 360,000). AID 720542. Potency, µM (series often up to 58.2 µM), usual class: inhibitors. AlphaScreen AMA1-biotinylated RON2 peptide binding; further: nearly all actives have a fitted effect of over 45% in size
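AMA1 (3D7) with his tag at 25 nM final met compounds first, then biotinylated RON2 peptide at 25 nM; detection used donor plus acceptor beads, 10 µg/mL apiece, read by AlphaScreen after 30 min at room temperature.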
HCV inh = blocks hepatitis C virus. Huh7.5.1 HCVcc-Cre infection, luciferase reporter, 44 h. Potency, µM (top dose mostly 41.8 µM), actives largely listed as inhibitors. actives 3.4% (n = 340,000). AID 651820
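Infectious HCV cell culture screen: compound-treated cells (1,000/well, pre-plated 4 h) are infected with HCVcc-Cre at roughly 0.5 moi and grown 44 h. Infection is quantified by luciferase signal after 15 min substrate incubation at room temperature.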
CHX counter = affects cycloheximide protein synthesis inhibition readout, counter-screen; actives 12% (n = 300,000); cell reporter, cycloheximide protein synthesis inhibition counterscreen; max response, %; AID 2314; in the data active means max response mostly above about 13%, no sharp cut-off; inactive means mostly below about 14%; further: read at 38.3 µM for the half of the compounds with a filed dose
Hits are given with their value; 0 = inactive; ? = inconclusive; - = no result shown. Unless noted, the call rests on the fitted dose curve; in most records, active means well fitted curve in the direction sought with a large enough effect; inconclusive means small, poorly fitted or top-dose-only effect, or another doubt; inactive means no such curve, though single readings can be large; an effect the other way counts as inactive or inconclusive.

SMILES | Pf growth 48h | Pf growth 96h | Shiga toxin inh | AMA1-RON2 inh | HCV inh | CHX counter
O=C(Nc1cccc(S(=O)(=O)C(F)F)c1)c1ccc(S(=O)(=O)N2CCCC2)cc1 | 0 | 0 | 0 | 0 | 5.01µM | 0
O=C(NC(=S)Nc1cc([N+](=O)[O-])ccc1O)c1cccnc1 | 0 | ? | 0 | 0 | 0 | 0
O=C(Nc1ccccc1C(=O)NCc1cccnc1)c1ccccc1F | 0 | ? | 0 | 0 | 0 | 0
Cc1ccc2c(c1)N(CC(=O)N1CCCCCC1)C(=O)CO2 | 0 | - | 0 | 0 | - | 0
CN1CCC(OC(=O)c2ccccc2Cl)CC1 | 0 | 0 | 0 | ? | 0 | 0
COc1cccc(CC(=O)OCC(=O)N(C)CC(=O)Nc2ccc(F)cc2)c1 | 0 | 0 | - | 0 | 0 | -
CC1(C)CC(=O)c2sc(NC(=O)c3ccco3)nc2C1 | - | 0 | 0 | 0 | 0 | 33
CCOC(=O)c1ccc(Oc2coc3cc(O)ccc3c2=O)cc1 | 0 | 2.9µM | 0 | 0 | 0 | 0
COc1ccc(N2CCN(C(c3cccs3)C(C)NC(=O)C(=O)N3CCCC3)CC2)cc1 (centres undefined) | ? | 0 | 0 | 0 | ? | 0
CCOc1cc(NC(=O)C2CC2)c(OCC)cc1NC(=O)c1ccccn1 | 15µM | - | 0 | 0 | 0 | 0
COc1ccc(NC(=O)CCN2CCN(c3ccccc3F)CC2)c(OC)c1 | ? | 10.4µM | - | 0 | 0 | 0
COc1ccc(OC)c(S(=O)(=O)N2CCCC(C(=O)NCCN3CCOCC3)C2)c1 (centres undefined) | 0 | ? | 0 | 0 | 0 | 0
CC(C)(C)C(=O)/C=c1\[nH]c(=O)/c(=C\c2ccc(F)cc2)s1 | ? | - | 0 | 0 | 0 | 11.2
O=C(COC(=O)/C=C/c1ccc([N+](=O)[O-])cc1)NNC(=O)c1ccccc1 | - | - | - | 0 | 0 | -
CCCCCCCSc1cc(OC)c(CCN(C)C)cc1OC | ? | 4.7µM | 0 | ? | ? | 0
C[N+](C)(C)C[C@H](O)CC(=O)[O-] | ? | 0 | - | 0 | 0 | -
CN(C)c1ccc(C(CNC(=O)c2cccs2)N(C)C)cc1 (centres undefined) | 0 | 0 | 51 | 0 | 0 | 50
Cn1nc(C(=O)Nc2nc3ccc(S(C)(=O)=O)cc3s2)ccc1=O | 0 | - | 0 | 0 | 0 | 0
Cc1ccc(S(=O)(=O)N2CCN(c3nc(C(C)C)c4c(c3C#N)CC(C)(C)OC4)CC2)cc1 | - | 0 | 0 | 0 | 7.1µM | 0
CN(C)S(=O)(=O)c1cccc(NC(=O)CSc2cccc3cccnc23)c1 | 12µM | 7.4µM | 0 | 0 | ? | 0
COC(=O)c1ccc(NC(=O)C2CCCN2C(=O)OCc2ccccc2)cc1 (centres undefined) | 0 | 5.9µM | 0 | 0 | 0 | 0
Cc1oc(-c2ccccc2F)nc1CSCC(=O)NC1CCCC1 | 0 | 1.5µM | 0 | 0 | ? | 0
COc1ccc(C)cc1S(=O)(=O)N1CCCC(C(=O)N2CCN(c3ccccc3F)CC2)C1 (centres undefined) | 10µM | ? | 0 | 0 | ? | 0
O=C(c1cc(C2CC2)nn1-c1ccccc1)N1CCN(c2ccc(O)cc2)CC1 | 10.4µM | ? | - | ? | ? | -
CC(=O)C1=C(c2ccc(Br)cc2)C(=O)c2ccccc2C1=O | ? | ? | 0 | 16µM | ? | 0
SMILES | Pf growth 48h | Pf growth 96h | Shiga toxin inh | AMA1-RON2 inh | HCV inh | CHX counter
Cc1cc(C(=O)NCC(c2cccs2)N2CCOCC2)ccc1[N+](=O)[O-] (centres undefined) | 0 | 0 | 0 | 0 | 0 | 0
Cc1ccc(/C=C/c2nnc(-c3ccccc3)o2)cc1 | 0 | 0 | 0 | 0 | 0 | 23
CC1CCCC(C)N1C(=O)COC(=O)C1CCN(S(=O)(=O)c2ccc3c(c2)OCCO3)CC1 (centres undefined) | ? | 0 | - | 0 | ? | -
COc1cccc(C(=O)Nc2ccncc2)c1 | 0 | 0 | 0 | - | - | 0
c1ccc(OCCOc2ccccc2-c2nnco2)cc1 | 0 | 5.2µM | 136 | 0 | 0 | 15
COc1cc(/C=C/C(=O)c2ccccc2O)cc(OC)c1OC | ? | 0 | 0 | 0 | 0 | 0
O=C(NCCCn1ccnc1)c1ccc(COc2ccccc2)o1 | 0 | 0 | - | 0 | 0 | -
CCc1cc2c(NCC3CCCO3)ncnc2s1 (centres undefined) | 0 | 0 | 0 | 0 | ? | 0
COc1cc(NC(=O)C2CCN(S(=O)(=O)c3ccc(N4CCCC4=O)cc3)CC2)cc(OC)c1 | 0 | 9.28µM | 0 | 0 | 0 | 0
